Rin1-Abl PPI inh – inhibitors of Rin1-Abl protein binding, primary screen, biochemical, TR-FRET; Tyrosine-protein kinase ABL1 (Homo sapiens) + Ras and Rab interactor 1 (Homo sapiens), …; inhibition, % at 7.35 µM; actives 0.4% (n = 360,000); AID 588664, 2011; in the data active means inhibition above about 5%, passing the limit was not always enough
CTSL1 counter-1 – Fasciola hepatica cathepsin L1 inhibitors, primary screen, counter-screen for PFM18AAP inhibitor project, biochemical, QFRET, fluorogenic peptide substrate. recombinant F. hepatica cathepsin L1, Z-Leu-Arg-MCA fluorescence. inhibition, % at 5.96 µM. actives 0.49% (n = 300,000). AID 1906, 2009;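 active means inhibition above the mean of all tested compounds plus 3 SD, set per screening campaign, cut at about 17% in these data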
PfM18AAP inh-1 – PfM18AAP inhibitors, malaria aminopeptidase, primary screen, biochemical, QFRET, recombinant enzyme; actives 1.2% (n = 290,000); H-Glu-NHMec fluorogenic cleavage; inhibition, % at 7.35 µM; M18 aspartyl aminopeptidase (Plasmodium falciparum 3D7);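 active means inhibition above the campaign mean inhibition over all tested compounds plus 3 SD, cut at about 28% in these data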
Calb FLC – C. albicans growth inhibition with fluconazole, primary screen, CaCi-2 strain, Alamar Blue fluorescence; C. albicans CaCi-2 (fluconazole-resistant clinical isolate) + fluconazole, 48 h; growth inhibition, % (test concentration not listed); actives 0.57% (n = 300,000); AID 1979, 2009;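 active means growth inhibition above about 58% in most replicates, limit read from the data, passing the limit was not always enough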;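 further: all wells also contain fluconazole at 8 µg/ml as a sub-toxic cotreatment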
PfM18AAP inh-2 – PfM18AAP inhibitors, malaria aminopeptidase, confirmation, biochemical, QFRET, recombinant enzyme, triplicate. shares compounds with PfM18AAP inh-1. H-Glu-NHMec fluorogenic cleavage. inhibition, % at 7.35 µM. actives 28% (n = 2,400). AID 2170, 2009;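 active means mean inhibition over replicate wells above the hit cutoff set for the earlier primary screen, cut at about 29% in these data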
CTSL1 counter-2 – cathepsin L1 inhibitors, retest, confirmation, counter-screen for PFM18AAP inhibitor project, biochemical, QFRET, triplicate; shares compounds with PfM18AAP inh-1; inhibition, % at 5.96 µM; 2,400 tested, under 10 active; AID 2178, 2009; purified cathepsin L1, Z-Leu-Arg-MCA fluorescence;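 active means average inhibition across replicates above the hit cutoff set in the earlier primary screen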
A number is an active result; - = inactive; . = not tested or not shown. Only some compounds are listed: those with a hit (about 2.1% of all), similar ones and a draw of the others.

SMILES | Rin1-Abl PPI inh | CTSL1 counter-1 | PfM18AAP inh-1 | Calb FLC | PfM18AAP inh-2 | CTSL1 counter-2
CN(CC(=O)Nc1cccc(F)c1)C(=O)CCCNC(=O)c1ccc(Cl)cc1 | - | - | . | - | . | .
Cc1cc(-c2ccc(/C=N/n3cnnc3)o2)c(C)c([N+](=O)[O-])c1 | - | - | 43 | - | - | -
NS(=O)(=O)c1ccc(NC(=S)N2CCN(C(=O)C3CCCO3)CC2)cc1 (centres undefined) | - | - | 47 | - | - | -
CCC[C@H]1CN(Cc2ccccc2)C(=O)[C@@H]1CC(=O)NC | - | . | . | . | . | .
Cc1cc(C)c2[nH]c(=O)c(CN(Cc3cccnc3)C(=S)NCCCN(C)C)cc2c1 | - | - | - | - | . | .
O=C1c2ccccc2C(=O)N1CSc1ncccn1 | - | - | 46 | . | - | -
CSc1sc(-c2ccnc(SCC(=O)C(C)(C)C)n2)c2c1C(=O)CC(C)(C)C2 | - | - | 34.9 | - | - | -
CC1(C)CC(NC(=O)C(Cl)(Cl)Cl)CC(C)(C)N1 | - | - | - | - | . | .
CCC(=O)N(c1ccc(C(=O)O)cc1)c1nc(-c2ccc(OC)cc2)c(C)s1 | - | - | - | - | . | .
CNC(=O)N(O)C1N(C)C(=O)N(CC(=O)OC)C1(C)C (centres undefined) | - | - | 37 | - | - | -
CC(C)n1c(=O)[nH][nH]c1=S | - | - | 56.8 | - | 36.0 | -
COCCN1C=C(C(=O)OC)C(c2ccc3c(c2)OCO3)C(C(=O)OC)=C1 | - | - | 38 | - | - | -
Cn1cc(CC(=O)NCc2ccc(F)cc2)c2ccccc21 | - | - | - | - | . | .
CC(C)(C)OC(=O)N[C@@H](Cc1ccccc1)C(=O)N[C@@H](CO)[C@H](O)[C@@H]1C[C@@H]1C(=O)N1CCCC1 | - | - | - | - | . | .
COc1ccc(CNC(=O)Cc2ccc(OC)c(S(=O)(=O)N3CCOCC3)c2)cc1 | - | - | - | - | . | .
Cc1ccc(C(=O)N/N=C\c2ccc([N+](=O)[O-])o2)cn1 | - | - | 34 | - | - | -
CC(=O)NCc1ccc(-c2csc(N)n2)s1 | - | - | 37 | - | - | -
CSc1sc(C(=O)O)c2c1C(=O)CC(C)(C)C2 | - | - | . | - | . | .
CC1CN(S(=O)(=O)c2cccc(C(F)(F)F)c2)C(C)N1C(=O)N1CCOCC1 (centres undefined) | - | - | - | - | . | .
CCN1CCN(C(=S)c2ccc(OC)cc2)CC1 | - | - | 45 | - | - | -
COc1ccc(CCNC(=O)c2c(O)c3cccc4c3n(c2=O)CC4)cc1 | - | - | - | - | . | .
O=C(NC1CC2CCCC(C1)N2C(=S)Nc1ccc(Cl)cc1)C1CC1 (centres undefined) | - | - | - | - | . | .
O=C1c2ccccc2NC(c2cn[nH]c2-c2ccccc2)N1O (centres undefined) | - | - | - | - | . | .
CCC(Sc1nc2ccccc2c(=O)[nH]1)C(=O)Nc1ccc(C(C)=O)cc1 (centres undefined) | - | - | - | - | . | .
COc1ccc(C)cc1NC(=O)NCc1ccccc1F | - | - | - | - | . | .
SMILES | Rin1-Abl PPI inh | CTSL1 counter-1 | PfM18AAP inh-1 | Calb FLC | PfM18AAP inh-2 | CTSL1 counter-2
CCOC(=O)c1sc2nc(N3CCCC3)c3c(c2c1N)CC(C)(C)OC3 | - | - | - | - | . | .
CC(=O)Nc1cccc(-c2ccnc3c2CC(C(=O)NCc2ccc(F)c(F)c2)O3)c1 (centres undefined) | - | . | . | . | . | .
O=C(NC1CCN(Cc2ccc(Cl)cc2Cl)CC1)c1ccccc1 | - | - | - | - | . | .
OCC[C@@H]1C[C@H](O)[C@@H](O)[C@]2(OCCc3cc(C(F)(F)F)ccc32)O1 | - | . | . | . | . | .
CCOC(=O)c1c2c(n(Cc3ccccc3)c1C)C(=O)C(=O)c1ccccc1-2 | - | . | . | . | . | .
CNC(=O)C1C(=S)NC(N)=C(C#N)C1c1ccccc1 (centres undefined) | - | - | 47.3 | - | - | -
O=C(CSc1ncn[nH]1)Nc1ccccc1C(=O)O | - | - | 44 | - | - | -
O=[N+]([O-])c1cc([N+](=O)[O-])c2nonc2c1Nc1ccccc1O | - | . | 38 | - | - | -
Cc1cc(C)c2c(=O)n(CC(=O)Nc3cccc(Cl)c3C)sc2n1 | - | - | 63 | - | 41 | -
NC(=S)N/N=C/c1coc2ccc(Br)cc2c1=O | - | - | - | - | . | .

High-throughput results as filed in PubChem BioAssay.
